According to the supplement of paper PMC7830784:
Where a name gives a salt, the structure may show the parent alone.

Tested on: Brugia pahangi adult female
Assay: IC50 motility inhibition on day 3
Settings: 3 days
Description: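 Single adult female Brugia pahangi worms in 24-well plates (RPMI-1640, 5% FBS, 37 °C) were treated with 10 µM of each compound from a 2121-drug library (4 replicates; 1% DMSO vehicle and 10 µM auranofin controls). Motility was recorded with WormAssay dark-field imaging, and % inhibition of motility on day 3 is relative to vehicle. IC50 values for selected hits come from a 6-point dilution series (30 to 0.1 µM) fitted in GraphPad Prism.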

SMILES | IC50 motility inhibition on day 3 [µM]
CC(=O)Oc1ccccc1C(=O)Nc1ncc([N+](=O)[O-])s1 [nitazoxanide] | 5.78
CC(C)(C)CC(C)(C)c1ccc(OCCOCC[N+](C)(C)Cc2ccccc2)cc1 [benzethonium chloride] | 1.4
Oc1c(Cl)cc(Cl)c2cccnc12 [chloroxine] | 0.803
CC1=CC(=O)c2ccccc2C1=O [menadione] | 4.23
Cc1cc(/C=C/c2ccc3cc(N(C)C)ccc3[n+]2C)c(C)n1-c1ccccc1 [pyrvinium pamoate] | < 0.1
Cc1cc(CC(C)CC(C)(C)C)n(O)c(=O)c1 (stereo not given) [piroctone olamine] | 0.883
CCCCCCCCCCCCCCCC[N+](C)(C)C [cetrimonium bromide] | 6.16
CCCCCCCCCCCCC[N+](C)(C)Cc1ccccc1 [benzalkonium chloride] | 1.9
Clc1ccc(C(Cn2ccnc2)OCc2ccsc2Cl)c(Cl)c1 (stereo not given) [tioconazole] | 3.18
Oc1c(Cl)cc(Cl)cc1Sc1cc(Cl)cc(Cl)c1O [bithionol] | 6.1
CCCCC(CC)COC(=O)CC(C(=O)OCC(CC)CCCC)S(=O)(=O)O (stereo not given) [docusate sodium] | 0.294
O=[N+]([O-])c1ccc(O)c2ncccc12 [nitroxoline] | 6.7
Clc1ccc(COC(Cn2ccnc2)c2ccc(Cl)cc2Cl)c(Cl)c1 (stereo not given) [miconazole nitrate] | 3.3
O=C(Nc1ccc([N+](=O)[O-])cc1Cl)c1cc(Cl)ccc1O [niclosamide] | 1.17
Clc1ccc(COC(Cn2ccnc2)c2ccc(Cl)cc2Cl)cc1 (stereo not given) [econazole nitrate] | 3.97
CCCCCCCCCc1ccc(OCCOCCOCCOCCOCCOCCOCCOCCOCCO)cc1 [nonoxynol-9] | 3.24
CC(=O)OC[C@H]1O[C@@H]([S-])[C@H](OC(C)=O)[C@@H](OC(C)=O)[C@@H]1OC(C)=O.CCP(CC)CC.[Au+] [Auranofin] | 0.7
CC[n+]1c(-c2ccccc2)c2cc(N)ccc2c2ccc(N)cc21 [homidium bromide] | 5.43
O=C(Nc1ccc([N+](=O)[O-])cc1Cl)c1ccccc1O | 2.6
CSc1ccc2c(c1)N(CCC1CCCCN1C)c1ccccc1S2 (stereo not given) [Thioridazine hydrochloride] | 8.08

SMILES | IC50 motility inhibition on day 3 [µM]
Cc1cc(C(C)(C)CC(C)(C)C)ccc1OCCOCC[N+](C)(C)Cc1ccccc1 [methylbenzethonium chloride] | 3.46
Cc1cc(C2CCCCC2)n(O)c(=O)c1 [ciclopirox olamine] | 0.287
Oc1ccc2ccccc2c1 [beta-naphthol] | 8.31
O=C1C(O)=C([C@H]2CC[C@H](c3ccc(Cl)cc3)CC2)C(=O)c2ccccc21 [atovaquone] | 4.16
Oc1c(I)cc(Cl)c2cccnc12 [clioquinol] | 2.61
C[n+]1c2cc(N)ccc2cc2ccc(N)cc21 [acriflavinium hydrochloride] | 4.62
Oc1ccc(Cl)c2cccnc12 [cloxyquin] | 4.9
O=C(Nc1ncc([N+](=O)[O-])s1)c1ccccc1O [Tizoxanide] | 3.4
COc1cc(NC(C)CCCN)c2ncccc2c1 (stereo not given) [primaquine diphosphate] | 5.06
Oc1c(I)cc(I)c2cccnc12 [iodoquinol] | 1.9
CC(C)/N=c1\cc2n(-c3ccc(Cl)cc3)c3ccccc3nc-2cc1Nc1ccc(Cl)cc1 [clofazimine] | > 30
COc1cc(C)c2c(Oc3cccc(C(F)(F)F)c3)c(OC)cc(NC(C)CCCN)c2n1 (stereo not given) [Tafenoquine Succinate] | 14.1
CCCCCCCCNC(C)C(O)c1ccc(SC(C)C)cc1 (stereo not given) [suloctidil] | 3.66
C1CCC(C(CC2CCCCN2)C2CCCCC2)CC1 (stereo not given) [perhexiline maleate] | 7.46
N=C(NCCCCCCNC(=N)NC(=N)Nc1ccc(Cl)cc1)NC(=N)Nc1ccc(Cl)cc1 [chlorhexidine] | 9.13
Cc1cc2nc3c(=O)[nH]c(=O)nc-3n(C[C@H](O)[C@H](O)[C@H](O)CO)c2cc1C [riboflavin] | 16
Clc1ccc(Cn2c(CN3CCCC3)nc3ccccc32)cc1 [clemizole hydrochloride] | 6.51
Oc1c(Cl)cc(Cl)c(Cl)c1Cc1c(O)c(Cl)cc(Cl)c1Cl [hexachlorophene] | 1.7
O=C1c2cccc(O)c2C(=O)c2c(O)cccc21 [dantron] | 18.3
COC(=O)C1=C(C)NC(C)=C(C(=O)OC(C)C)C1c1cccc2nonc12 (stereo not given) [isradipine] | 2.75
